tim10-1 inh: inhibits growth of tim10-1 mutant yeast. S. cerevisiae tim10-1 ts strain growth, BacTiter-Glo, 24 h. inhibition, % at 20 µM. actives 2.2% (n = 330,000);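 active means inhibition of at least 40%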;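 further: mutant grown at 25 °C; 0% = DMSO wells with yeast and 100% = wells holding no yeast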
tim23-1 inh: inhibits growth of tim23-1 mutant yeast; S. cerevisiae tim23-1 growth, BacTiter-Glo luminescence, 24 h; inhibition, % at 20 µM; actives 1.3% (n = 330,000); AID 463212;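 active means growth inhibition of the mutant yeast at or above 50%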;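 further: temperature-sensitive mutant grown at 25 °C; plate controls were DMSO-treated mutant yeast for no effect and medium wells lacking yeast for full effect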
NALP3 yeast inh: inhibitors of NALP3 inflammasome in yeast; inhibition, % at 10 µM; Yeast reconstituted NLRP3/ASC/caspase-1, beta-gal luminescence, 24 h; actives 0.39% (n = 330,000);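 active means inhibition of 50% or more; inactive means inhibition below 50%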;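 further: plate controls were induced DMSO wells for no effect and uninduced yeast grown without galactose for full effect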
SKKanGAS inh: SKKanGAS growth inhibition; S. pyogenes SKKanGAS, kanamycin growth, BacTiter-Glo, 6 h; inhibition, % at 7.5 µM; actives 1.3% (n = 300,000); AID 1662;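 active means mean replicate score, as percent of positive control median, at least 50; inconclusive means mean below 50 but one replicate at or above 50; inactive means mean and every replicate below 50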;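 further: strain carries kanamycin resistance gene driven by streptokinase promoter and grows in 40 µg/ml kanamycin; loss of luminescence reflects streptokinase promoter inhibition or plain growth inhibition; 0% = median of DMSO wells and 100% = positive control at its reference dose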
TIM10 inh: TIM10 yeast growth inhibition; S. cerevisiae TIM10 strain growth, BacTiter-Glo luminescence, 24 h; inhibition, % at 10 µM; actives 1.4% (n = 330,000);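 active means inhibition of 40% or more at the single tested concentration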;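 further: wild-type TIM10 isogenic control strain grown at permissive 25 °C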
tim10-1 confirm: tim10-1 yeast growth inhibition, confirmed | shares compounds with tim10-1 inh | S. cerevisiae tim10-1 ts strain growth, BacTiter-Glo, 24 h | inhibition, % at 20 µM | actives 56% (n = 7,400);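 active means inhibition of yeast growth at or above a set limit in either of two repeat tests at 20 µM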;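 further: tim10-1 mutant grown at permissive 25 °C to find synthetic lethal compounds; 0% = DMSO yeast wells and 100% = medium wells without yeast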
TIM10 conf: TIM10 yeast growth inhibition, confirmed; shares compounds with TIM10 inh; S. cerevisiae tim10 strain growth, BacTiter-Glo luminescence, 24 h; inhibition, % at 10 µM; actives 63% (n = 4,600); AID 463215;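 active means inhibition of yeast growth at or above a set limit in either of two replicates at 10 µM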;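 further: this counterscreen used the strain with wild-type TIM10; 0% = yeast with DMSO and 100% = medium wells lacking yeast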
tim23-1 conf: tim23-1 yeast growth inhibition, confirmed; shares compounds with tim23-1 inh; S. cerevisiae tim23-1 growth, BacTiter-Glo luminescence, 24 h; inhibition, % at 20 µM; actives 83% (n = 4,400); AID 463218;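 active means inhibition above about 39% in either of two replicate wells at 20 µM, limit read from the data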;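 further: temperature-sensitive tim23-1 mutant grown at 25 °C; 0% = DMSO wells with yeast and 100% = medium wells without yeast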
Starred values were filed as active, the others as inactive; u = inconclusive; x = not tested or not shown. Compounds with a hit are over-represented: about 4.6% of the library has one in this group of screens.

SMILES	tim10-1 inh	tim23-1 inh	NALP3 yeast inh	SKKanGAS inh	TIM10 inh	tim10-1 confirm	tim23-1 conf	others
N/C(=N\OC(=O)C1CCCCC1)c1ccc(Br)cc1	61*	68*	8	5	45*	55*	75*	TIM10 conf=66*
COc1ccc2cc(C[C@@H]3CC[C@@H](CO)O3)ccc2c1	12	43	x	x	7	x	x
C/C(=N\Nc1ccc(F)cc1)c1ccc(N2CCOCC2)c(F)c1	-7	26	12	4	12	x	x
Fc1cnc(N/N=C/c2ccc(-c3ccc(Br)cc3)o2)nc1N1CCOCC1	43*	51*	11	14	33	24	33
Fc1ccc(CSc2nnc(-c3cccnc3)n2Cc2ccco2)cc1	28	15	-7	7	24	x	x
O=C(NCc1ccc(F)cc1)C1CCCN(c2cnccn2)C1 (centres undefined)	-9	17	4	-3	4	x	x
Cc1nc(SCC(=O)Nc2ccc(CN3CCCC3)cc2)c2c(C)c(C)sc2n1	51*	53*	25	x	51*	62*	57*	TIM10 conf=38*
CC(C)N(CCC(=O)c1ccc2ccccc2c1)Cc1ccccc1	92*	58*	-19	x	28	92*	86*
Cc1ccc(/C=C2/N=C(c3ccccc3)NNC2=O)cc1	12	23	11	6	15	x	x
O=[N+]([O-])c1ccc(/C=N/Nc2nc(N3CCCCC3)nc(N3CCCCC3)n2)o1	55*	50*	19	17	48*	46*	44*	TIM10 conf=21
O=C(Nc1c(-c2ccccc2)nc2ccccn12)c1cccs1	3	-1	3	2	4	x	x
CC1=C/C(=C\c2ccc3c(c2)OCO3)C(=O)S1	48*	53*	-9	4	46*	39*	20	TIM10 conf=40*
COc1ccccc1OCC(=O)N(Cc1nc(-c2ccccc2)no1)C1CCCCC1	42*	52*	33	x	27	31*	51*
O=c1c2c([N+](=O)[O-])cc([N+](=O)[O-])cc2nc2ccccn12	42*	85*	9	7	37	68*	87*
O=C(COc1ccc(Cl)cc1Cl)Nc1ccccn1	47*	58*	16	x	26	49*	47*
CN(C(=O)c1cc2c(=O)n3ccccc3nc2n1C)C1CCCCC1	26	14	-1	1	-2	x	x
CC1=CC(=O)C=C(C)C1=NOc1ccccc1[N+](=O)[O-]	78*	66*	2	3	72*	76*	83*	TIM10 conf=18
O=C(ON=C1CCN(c2ccc([N+](=O)[O-])cc2)CC1)c1ccccc1	47*	64*	14	11	52*	24	60*	TIM10 conf=60*
N/C(=N\OC(=O)c1cc(-c2ccccc2)nc2ccccc12)c1cccnc1	52*	80*	-19	-4	71*	66*	30	TIM10 conf=77*
O=C1c2ccccc2C(Nc2ccc(Cl)cn2)N1Cc1ccccc1 (centres undefined)	44*	56*	19	7	42*	29	54*	TIM10 conf=46*
Cc1cc(NC(=O)C(C)SCC(=O)Nc2nc3c(F)cc(F)cc3s2)no1 (centres undefined)	13	4	10	x	-2	x	x
Cc1ccc(S(=O)(=O)CC(=O)c2cc3cccc(C)c3oc2=O)cc1	42*	53*	5	1	1	-23	32
CC(C)(CNC(=O)c1ccc(-c2cccc(C(F)(F)F)c2)o1)N1CCOCC1	17	12	20	-4	2	x	x
Cc1cccc(NCc2ccc(O)c3ncccc23)c1C	2	-7	-23	11	13	x	x
COc1ccc(Br)cc1/C=N/Nc1cccc(C(=O)O)c1	6	25	-1	7	1	x	x
SMILES	tim10-1 inh	tim23-1 inh	NALP3 yeast inh	SKKanGAS inh	TIM10 inh	tim10-1 confirm	tim23-1 conf	others
COc1ccc(C2(C(=O)c3ccccc3)C(=O)c3ccccc3C2=O)cc1	10	35	17	-2	10	x	x
COc1ccc2c(c1)CC/C2=N\OC(=O)c1ccccc1C	43*	70*	37	17	73*	31	75*	TIM10 conf=87*
COc1ccc(C=Nc2ccc3[nH]ncc3c2)c(O)c1	21	13	5	0	6	x	x
O=C(O/N=C1\C(=O)N(c2ccccc2)c2ccccc21)C1CC1	47*	69*	0	9	40	44*	64*
CCSc1nc2ccccc2n1C(=O)/C=C/c1ccc(OC)c(OC)c1	58*	51*	23	-12	39	44*	54*
COc1cccc(N2CCN(CC(=O)Nc3nc(C)c(C(=O)N(C)C)s3)CC2)c1	9	10	4	6	-7	x	x
CC(C)c1ccc(CCNC(=O)CSC(=S)N2CCCC2)cc1	23	19	19	-5	0	x	x
Cc1[nH]c(=O)[nH]c(=O)c1S(=O)(=O)Nc1ccc(F)c([N+](=O)[O-])c1	10	-11	2	3	7	x	x
CCCCCCC(=O)N/N=C/c1ccc(Br)cc1	50*	73*	6	0	34	33*	73*
COc1cccc(-c2nnc3sc(-c4ccccc4)nn23)c1	22	40	32	18	3	x	x
O=c1c(NCCc2ccc(Cl)cc2)c(-c2ccccc2)c1=O	-6	17	5	2	12	x	x
Cc1c(NC(=O)c2cc(S(=O)(=O)N3CCCCC3)ccc2Cl)c(=O)n(-c2ccccc2)n1C	-8	-3	3	x	-3	x	x
Nc1cccc2cc(-c3ccccc3)oc12	6	24	34	x	0	x	x
Cc1ccc(CNC(=O)Cc2csc(Nc3nc(=S)[nH]c4ccccc34)n2)cc1	40	4	25	3	4	26	x
CCCc1[nH]nc2c1C(c1ccccc1OC)C(C#N)=C(N)O2 (centres undefined)	14	11	4	1	5	x	x
Cc1oc2c(c1C(=O)NCc1cccnc1)C(=O)c1ccccc1C2=O	83*	83*	40	86*	94*	82*	72*	TIM10 conf=95*
O=C1c2cccc3c(N4CCCCC4)ccc(c23)C(=O)N1c1ccccn1	21	25	6	3	-1	x	x
O=C(Nc1ccc(S(=O)(=O)N2CCCC2)cc1)C1CC(=O)N(CCc2ccc(F)cc2)C1 (centres undefined)	0	7	13	x	16	x	x
CSc1ncccc1C(=O)NCCc1ccccc1F	7	2	27	-2	0	x	x
O=[N+]([O-])c1ccc2[nH]c3c(c2c1)CCCC3	65*	66*	15	17	40	57*	66*
Cc1ccc(NS(=O)(=O)c2cc(C(=O)N(C)C3CCN(C)CC3)ccc2Cl)cc1Cl	-16	-2	5	x	-3	x	x

Source: PubChem (several laboratories)
